Source: ChEMBL document CHEMBL1961873, “Compounds: GSK PKIS; Assays: Nanosyn kinase panel” (2012)

Tests used:
[1] = biological target: Rho-associated protein kinase 1 (Homo sapiens) (UniProt Q13464); conditions: at 1 µM;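 note: reported values are mean percent inhibition of ROCK1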
[2] = biological target: Rho-associated protein kinase 2 (Homo sapiens) (UniProt O75116); conditions: at 0.1 µM
[3] = biological target: Rho-associated protein kinase 2 (Homo sapiens) (UniProt O75116); conditions: at 1 µM
[4] = biological target: Ribosomal protein S6 kinase alpha-1 (Homo sapiens) (UniProt Q15418); conditions: at 0.1 µM
[5] = biological target: Ribosomal protein S6 kinase alpha-1 (Homo sapiens) (UniProt Q15418); conditions: at 1 µM
[6] = biological target: Ribosomal protein S6 kinase alpha-3 (Homo sapiens) (UniProt P51812); conditions: at 0.1 µM
[7] = biological target: Ribosomal protein S6 kinase alpha-3 (Homo sapiens) (UniProt P51812); conditions: at 1 µM
[8] = biological target: Ribosomal protein S6 kinase alpha-2 (Homo sapiens) (UniProt Q15349); conditions: at 0.1 µM
[9] = biological target: Ribosomal protein S6 kinase alpha-2 (Homo sapiens) (UniProt Q15349); conditions: at 1 µM
[10] = biological target: Ribosomal protein S6 kinase alpha-6 (Homo sapiens) (UniProt Q9UK32); conditions: at 0.1 µM
[11] = biological target: Ribosomal protein S6 kinase alpha-6 (Homo sapiens) (UniProt Q9UK32); conditions: at 1 µM
[12] = biological target: T1, Serine/threonine-protein kinase Sgk1 (Homo sapiens) (UniProt O00141); conditions: at 0.1 µM
T1 sequence (whole entry): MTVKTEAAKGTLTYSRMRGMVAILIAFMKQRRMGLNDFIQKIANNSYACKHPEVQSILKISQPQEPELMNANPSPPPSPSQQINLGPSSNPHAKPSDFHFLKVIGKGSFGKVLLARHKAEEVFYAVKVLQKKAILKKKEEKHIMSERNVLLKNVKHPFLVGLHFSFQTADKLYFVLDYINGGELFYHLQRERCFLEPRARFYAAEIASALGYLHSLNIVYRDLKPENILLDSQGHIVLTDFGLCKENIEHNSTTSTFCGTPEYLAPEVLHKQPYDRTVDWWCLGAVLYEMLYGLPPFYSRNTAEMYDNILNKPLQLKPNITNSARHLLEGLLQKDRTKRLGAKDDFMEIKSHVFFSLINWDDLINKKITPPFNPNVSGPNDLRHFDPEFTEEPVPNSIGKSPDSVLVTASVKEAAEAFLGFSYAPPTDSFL

[13] = biological target: T1, Serine/threonine-protein kinase Sgk1 (Homo sapiens); conditions: at 1 µM
[14] = biological target: T2, Serine/threonine-protein kinase Sgk2 (Homo sapiens) (UniProt Q9HBY8); conditions: at 0.1 µM
T2 sequence (whole entry): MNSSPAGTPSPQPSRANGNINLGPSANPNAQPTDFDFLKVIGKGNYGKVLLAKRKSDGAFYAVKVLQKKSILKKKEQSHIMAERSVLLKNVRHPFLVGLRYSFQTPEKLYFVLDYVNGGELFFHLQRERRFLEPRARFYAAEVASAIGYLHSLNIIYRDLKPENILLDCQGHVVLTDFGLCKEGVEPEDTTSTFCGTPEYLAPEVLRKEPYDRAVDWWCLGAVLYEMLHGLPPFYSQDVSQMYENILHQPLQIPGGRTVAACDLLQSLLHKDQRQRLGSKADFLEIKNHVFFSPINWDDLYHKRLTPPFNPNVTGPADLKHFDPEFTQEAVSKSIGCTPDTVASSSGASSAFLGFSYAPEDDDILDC

[15] = biological target: T2, Serine/threonine-protein kinase Sgk2 (Homo sapiens); conditions: at 1 µM
[16] = biological target: T3, Serine/threonine-protein kinase Sgk3 (Homo sapiens) (UniProt Q96BR1); conditions: at 0.1 µM
T3 sequence (whole entry): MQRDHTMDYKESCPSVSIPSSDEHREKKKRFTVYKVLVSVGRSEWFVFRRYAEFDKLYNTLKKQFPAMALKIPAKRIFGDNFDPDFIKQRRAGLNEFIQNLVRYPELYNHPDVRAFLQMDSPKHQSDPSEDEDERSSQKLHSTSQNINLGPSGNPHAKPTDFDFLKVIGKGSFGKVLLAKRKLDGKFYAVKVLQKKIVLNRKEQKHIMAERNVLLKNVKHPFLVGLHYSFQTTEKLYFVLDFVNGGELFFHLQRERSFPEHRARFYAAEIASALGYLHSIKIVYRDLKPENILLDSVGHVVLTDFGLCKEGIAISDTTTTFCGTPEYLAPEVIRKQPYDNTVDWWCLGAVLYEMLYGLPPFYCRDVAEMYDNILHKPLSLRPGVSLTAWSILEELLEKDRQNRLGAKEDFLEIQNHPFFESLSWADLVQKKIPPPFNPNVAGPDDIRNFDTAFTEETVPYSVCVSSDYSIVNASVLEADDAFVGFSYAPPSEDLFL

[17] = biological target: T3, Serine/threonine-protein kinase Sgk3 (Homo sapiens); conditions: at 1 µM
[18] = biological target: 5'-AMP-activated protein kinase catalytic subunit alpha-1 (Homo sapiens) (UniProt Q13131); conditions: at 0.1 µM
[19] = biological target: 5'-AMP-activated protein kinase catalytic subunit alpha-1 (Homo sapiens) (UniProt Q13131); conditions: at 1 µM
[20] = biological target: 5'-AMP-activated protein kinase catalytic subunit alpha-2 (Homo sapiens) (UniProt P54646); conditions: at 0.1 µM;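 note: mean inhibition measured on the AMPK complex of alpha2, beta1 and gamma1 subunits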
5'-AMP-activated protein kinase catalytic subunit alpha-2 (Homo sapiens), sequence (P54646 whole entry, looked up): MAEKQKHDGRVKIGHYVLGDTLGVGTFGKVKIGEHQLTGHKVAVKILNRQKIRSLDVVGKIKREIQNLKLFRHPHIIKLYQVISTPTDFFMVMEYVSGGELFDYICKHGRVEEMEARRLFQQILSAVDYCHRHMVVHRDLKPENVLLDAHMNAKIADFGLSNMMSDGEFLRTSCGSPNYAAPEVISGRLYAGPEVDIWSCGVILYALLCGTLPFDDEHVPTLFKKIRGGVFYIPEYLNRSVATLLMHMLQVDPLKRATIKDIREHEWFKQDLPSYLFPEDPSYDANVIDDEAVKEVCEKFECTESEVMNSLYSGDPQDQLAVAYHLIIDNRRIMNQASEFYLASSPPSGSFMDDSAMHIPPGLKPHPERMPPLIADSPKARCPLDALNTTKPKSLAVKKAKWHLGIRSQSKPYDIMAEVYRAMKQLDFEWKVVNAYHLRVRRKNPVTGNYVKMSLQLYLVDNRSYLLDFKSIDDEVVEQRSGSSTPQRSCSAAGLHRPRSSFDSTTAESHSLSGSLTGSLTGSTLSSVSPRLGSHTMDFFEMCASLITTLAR

Ribosomal protein S6 kinase alpha-6 (Homo sapiens), sequence (Q9UK32 whole entry): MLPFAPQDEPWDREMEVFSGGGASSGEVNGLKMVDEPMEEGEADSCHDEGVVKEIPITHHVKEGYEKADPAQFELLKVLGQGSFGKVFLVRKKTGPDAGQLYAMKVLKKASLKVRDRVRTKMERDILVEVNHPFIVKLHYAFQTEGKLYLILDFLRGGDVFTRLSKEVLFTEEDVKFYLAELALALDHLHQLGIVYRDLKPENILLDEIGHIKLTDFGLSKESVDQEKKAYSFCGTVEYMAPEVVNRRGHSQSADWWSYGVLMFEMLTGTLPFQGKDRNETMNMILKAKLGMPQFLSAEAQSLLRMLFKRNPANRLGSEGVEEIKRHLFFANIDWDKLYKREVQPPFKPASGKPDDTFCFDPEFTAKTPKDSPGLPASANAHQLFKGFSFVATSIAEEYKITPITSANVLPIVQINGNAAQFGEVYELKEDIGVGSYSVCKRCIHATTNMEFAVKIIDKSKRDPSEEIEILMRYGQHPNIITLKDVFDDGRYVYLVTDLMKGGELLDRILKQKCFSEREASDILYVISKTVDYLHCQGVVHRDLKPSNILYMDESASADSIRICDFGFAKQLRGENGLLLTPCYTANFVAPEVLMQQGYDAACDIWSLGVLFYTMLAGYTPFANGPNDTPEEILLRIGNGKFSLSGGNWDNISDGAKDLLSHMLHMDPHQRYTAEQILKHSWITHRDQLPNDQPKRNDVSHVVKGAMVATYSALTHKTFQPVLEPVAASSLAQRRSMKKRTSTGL
Rho-associated protein kinase 2 (Homo sapiens), sequence (O75116 whole entry, looked up): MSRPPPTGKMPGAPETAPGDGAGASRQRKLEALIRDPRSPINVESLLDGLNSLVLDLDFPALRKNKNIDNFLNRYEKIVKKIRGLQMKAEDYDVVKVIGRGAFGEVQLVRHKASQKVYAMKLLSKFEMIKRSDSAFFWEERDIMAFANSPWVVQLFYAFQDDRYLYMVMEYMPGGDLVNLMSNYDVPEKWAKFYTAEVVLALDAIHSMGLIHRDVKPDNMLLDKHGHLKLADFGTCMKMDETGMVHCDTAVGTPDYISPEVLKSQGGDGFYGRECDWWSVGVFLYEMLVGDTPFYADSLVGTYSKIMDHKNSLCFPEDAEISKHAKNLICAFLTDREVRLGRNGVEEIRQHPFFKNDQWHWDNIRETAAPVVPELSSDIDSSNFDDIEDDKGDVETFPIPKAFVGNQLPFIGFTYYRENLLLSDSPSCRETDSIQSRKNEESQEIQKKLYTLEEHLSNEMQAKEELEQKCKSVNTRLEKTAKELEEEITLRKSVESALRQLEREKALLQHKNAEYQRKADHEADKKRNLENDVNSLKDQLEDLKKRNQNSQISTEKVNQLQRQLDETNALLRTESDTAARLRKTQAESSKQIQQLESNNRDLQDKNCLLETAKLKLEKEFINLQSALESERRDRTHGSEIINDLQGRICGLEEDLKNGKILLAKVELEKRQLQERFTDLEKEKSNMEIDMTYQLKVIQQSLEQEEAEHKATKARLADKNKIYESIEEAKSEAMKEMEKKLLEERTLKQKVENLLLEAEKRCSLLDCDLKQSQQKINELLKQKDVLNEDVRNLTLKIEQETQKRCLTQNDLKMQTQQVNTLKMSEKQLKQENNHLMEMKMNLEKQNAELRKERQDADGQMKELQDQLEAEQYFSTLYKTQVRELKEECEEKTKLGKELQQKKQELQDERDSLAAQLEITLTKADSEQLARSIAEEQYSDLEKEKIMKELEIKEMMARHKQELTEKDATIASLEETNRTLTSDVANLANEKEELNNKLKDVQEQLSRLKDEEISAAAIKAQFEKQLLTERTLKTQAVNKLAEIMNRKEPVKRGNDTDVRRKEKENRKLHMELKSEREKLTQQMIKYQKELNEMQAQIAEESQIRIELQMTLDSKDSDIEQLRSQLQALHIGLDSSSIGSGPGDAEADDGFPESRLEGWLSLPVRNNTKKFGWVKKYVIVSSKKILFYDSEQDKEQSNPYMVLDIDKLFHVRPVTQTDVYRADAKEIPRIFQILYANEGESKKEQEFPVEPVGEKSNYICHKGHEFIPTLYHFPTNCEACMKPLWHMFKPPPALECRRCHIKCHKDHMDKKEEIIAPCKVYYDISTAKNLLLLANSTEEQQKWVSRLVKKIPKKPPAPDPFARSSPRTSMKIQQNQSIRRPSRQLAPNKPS
Ribosomal protein S6 kinase alpha-3 (Homo sapiens), sequence (P51812 whole entry): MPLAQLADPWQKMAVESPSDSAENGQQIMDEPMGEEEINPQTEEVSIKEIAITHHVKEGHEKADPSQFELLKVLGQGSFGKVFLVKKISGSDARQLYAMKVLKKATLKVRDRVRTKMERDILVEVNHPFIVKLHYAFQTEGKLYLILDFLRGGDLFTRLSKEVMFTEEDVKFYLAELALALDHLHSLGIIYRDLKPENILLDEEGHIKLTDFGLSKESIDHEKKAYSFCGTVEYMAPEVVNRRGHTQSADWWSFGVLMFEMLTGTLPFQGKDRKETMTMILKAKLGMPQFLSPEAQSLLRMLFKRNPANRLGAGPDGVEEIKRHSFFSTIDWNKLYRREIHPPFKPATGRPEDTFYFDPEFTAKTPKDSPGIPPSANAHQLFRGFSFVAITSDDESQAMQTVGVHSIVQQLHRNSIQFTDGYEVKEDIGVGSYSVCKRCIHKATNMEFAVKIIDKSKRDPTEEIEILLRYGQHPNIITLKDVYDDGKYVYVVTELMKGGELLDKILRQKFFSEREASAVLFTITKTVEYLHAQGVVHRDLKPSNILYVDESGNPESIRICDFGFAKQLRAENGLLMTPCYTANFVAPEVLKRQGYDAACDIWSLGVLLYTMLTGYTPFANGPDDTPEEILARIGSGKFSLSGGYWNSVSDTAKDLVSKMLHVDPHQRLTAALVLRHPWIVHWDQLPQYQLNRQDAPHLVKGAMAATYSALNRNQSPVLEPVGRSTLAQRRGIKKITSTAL
Ribosomal protein S6 kinase alpha-1 (Homo sapiens), sequence (Q15418 whole entry): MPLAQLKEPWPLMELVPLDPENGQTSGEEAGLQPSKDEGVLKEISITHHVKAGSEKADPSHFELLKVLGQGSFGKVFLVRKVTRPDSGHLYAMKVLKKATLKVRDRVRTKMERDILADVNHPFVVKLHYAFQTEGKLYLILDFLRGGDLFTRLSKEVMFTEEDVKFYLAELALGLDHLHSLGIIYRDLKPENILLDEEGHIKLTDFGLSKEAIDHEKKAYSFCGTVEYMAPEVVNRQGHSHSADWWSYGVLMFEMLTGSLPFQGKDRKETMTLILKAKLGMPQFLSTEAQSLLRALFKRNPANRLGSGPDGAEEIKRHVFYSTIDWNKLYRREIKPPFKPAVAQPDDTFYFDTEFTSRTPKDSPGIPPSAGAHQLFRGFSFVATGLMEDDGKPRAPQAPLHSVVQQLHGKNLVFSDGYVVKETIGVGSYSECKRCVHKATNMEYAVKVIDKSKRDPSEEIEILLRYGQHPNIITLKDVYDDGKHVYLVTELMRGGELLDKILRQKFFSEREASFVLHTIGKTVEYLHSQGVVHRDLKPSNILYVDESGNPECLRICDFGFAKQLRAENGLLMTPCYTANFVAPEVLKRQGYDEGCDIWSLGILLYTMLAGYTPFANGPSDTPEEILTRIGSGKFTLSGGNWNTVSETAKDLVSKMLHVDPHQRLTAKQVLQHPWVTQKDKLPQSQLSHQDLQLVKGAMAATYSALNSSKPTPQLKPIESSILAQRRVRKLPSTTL
5'-AMP-activated protein kinase catalytic subunit alpha-1 (Homo sapiens), sequence (Q13131 whole entry, looked up): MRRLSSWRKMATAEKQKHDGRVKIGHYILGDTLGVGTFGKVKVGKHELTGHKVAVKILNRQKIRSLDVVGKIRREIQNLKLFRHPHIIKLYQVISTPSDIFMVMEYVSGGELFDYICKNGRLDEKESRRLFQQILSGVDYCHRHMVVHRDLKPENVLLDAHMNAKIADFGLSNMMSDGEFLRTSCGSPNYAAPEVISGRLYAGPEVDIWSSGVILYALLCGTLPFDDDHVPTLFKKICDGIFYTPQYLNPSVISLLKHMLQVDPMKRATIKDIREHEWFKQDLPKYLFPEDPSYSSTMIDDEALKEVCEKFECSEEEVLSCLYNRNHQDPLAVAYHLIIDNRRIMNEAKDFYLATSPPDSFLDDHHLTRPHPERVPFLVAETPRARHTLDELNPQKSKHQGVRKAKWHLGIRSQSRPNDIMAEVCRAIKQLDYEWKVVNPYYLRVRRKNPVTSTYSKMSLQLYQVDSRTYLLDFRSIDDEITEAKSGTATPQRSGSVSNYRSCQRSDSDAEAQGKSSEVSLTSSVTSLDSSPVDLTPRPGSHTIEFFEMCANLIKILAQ

Row | SMILES | inhibition [1] [%] | inhibition [2] [%] | inhibition [3] [%] | inhibition [4] [%] | inhibition [5] [%] | inhibition [6] [%] | inhibition [7] [%] | inhibition [8] [%] | inhibition [9] [%] | inhibition [10] [%] | inhibition [11] [%] | inhibition [12] [%] | inhibition [13] [%] | inhibition [14] [%] | inhibition [15] [%] | inhibition [16] [%] | inhibition [17] [%] | inhibition [18] [%] | inhibition [19] [%] | inhibition [20] [%]
1 | Fc1ccc(-c2nn3ccccc3c2-c2ccncc2)cc1 | 4.95 | 5.66 | 3.03 | 1.48 | 4.42 | 1.87 | 3.24 | 0.67 | 1.19 | 1.1 | 2.09 | 0.19 | 3.23 | 3.79 | 3.17 | 3.25 | 5.79 | 1.13 | -0.08 | 1.39
2 | NS(=O)(=O)c1ccc(Nc2ncc(-c3ccccc3)o2)cc1 | 2.68 | 4.4 | 8.55 | 2.44 | 6.42 | 1.17 | 4.01 | 2.5 | 4.37 | 1.15 | 4.32 | 2.77 | 13 | 2.15 | 10.4 | 1.86 | 2.86 | 4.14 | 11.5 | 1.03
3 | N#Cc1c(NC(=O)CN2CCOCC2)sc2c1CCCC2 | 0.87 | 5.37 | 3.55 | 2.13 | 3.62 | 1.56 | 0.9 | 1.89 | 1.68 | 1.4 | 1.35 | 0.28 | 5.76 | 2.3 | 4.38 | 3.14 | 4.05 | 3.31 | 4.25 | 1.66
4 | CNC(=O)c1cncc(/C=C/c2ccccc2Cl)c1 | 1.5 | 3.13 | 6.36 | 0.85 | 2.91 | 1.15 | 1.38 | -0.36 | -1.02 | 0.95 | 0.65 | 0.52 | 3.45 | 3.22 | 1.73 | 2.89 | 3.36 | 1.03 | 2.25 | -2.07
5 | COc1cc2ncn(-c3cc(OCc4ccccc4C(F)(F)F)c(C(=O)N(C)C)s3)c2cc1OC | 0.34 | -0.35 | 1.56 | -0.72 | 0.84 | -0.53 | 0.59 | -0.15 | 1.29 | -0.29 | 0.1 | 0.62 | 1.02 | 1.9 | -0.51 | 0.08 | -0.88 | -0.68 | -0.02 | -0.26
6 | c1ccc(COc2ccc(Nc3ncnc4ccc(-c5ccco5)cc34)cc2)cc1 | -0.24 | 1.39 | 0.1 | -0.1 | 1.39 | 2.07 | 2.71 | 1.13 | 0.34 | 0.12 | -0.53 | 1.43 | 0.51 | -1.79 | 2.2 | -0.56 | 0.58 | 0.67 | 2.29 | -2.52
7 | Nc1ncc(-c2cccc(S(N)(=O)=O)c2)c2scc(-c3ccc(F)c(Cl)c3)c12 | 1.47 | 2.98 | 2.92 | 2.93 | 6.15 | 2.5 | 2.98 | 3.17 | 2.68 | 2.34 | 3.24 | 2.77 | 2.35 | -0.69 | 4.55 | 3.54 | 0.56 | 3.66 | 4.69 | 0.92
8 | CS(=O)(=O)CCNCc1ccc(-c2ccc3ncnc(Nc4ccc(OCc5ccccc5)c(C(F)(F)F)c4)c3c2)o1 | 2.14 | 2.7 | 2.3 | 0.89 | 1.86 | 1.54 | 1.72 | 2.31 | 2.74 | 0.89 | 0.75 | 3.38 | 3.03 | 1.55 | 1.26 | 2.51 | 4.06 | 3.06 | 2.92 | -6.64
9 | CC(=O)Nc1cccc(C#Cc2cncnc2Nc2ccc(OCc3cccc(F)c3)c(Cl)c2)c1 | 0.67 | 0.44 | 0.1 | 0.12 | -1.94 | 0.9 | -0.35 | 1.46 | 0.33 | 0.92 | 1.39 | 3.01 | 2.43 | -0.35 | 2.06 | 2.61 | -0.92 | 1.72 | -0.52 | 2.44
10 | CCn1c(-c2nonc2N)nc2cnc(Oc3cccc(NC(=O)c4ccc(N(C)C)cc4)c3)cc21 | 87.1 | 85.5 | 86 | 26.1 | 68.3 | 12.7 | 52.8 | 17.4 | 63.6 | 2.31 | 15.2 | 9.87 | 49.7 | 16.3 | 61.9 | 43.8 | 83.5 | 1.59 | 2.17 | 2.3
11 | CCn1c(-c2nonc2N)nc2c(C#CC(C)(C)O)nc(OC[C@H](N)c3ccccc3)cc21 | 24.7 | 9.12 | 51.3 | 3.36 | 12.8 | 1.74 | 14.5 | 3.19 | 10.7 | 1.53 | 7.07 | 1.86 | 3.49 | 5.31 | 13.4 | 31.1 | 57.7 | 17.7 | 65.7 | 4.97
12 | CNC(=O)c1cccc(C#Cc2cncnc2Nc2ccc(OCc3cccc(F)c3)c(Cl)c2)c1 | -0.1 | 0.98 | 4.37 | 1.04 | 1.83 | -0.84 | 0.62 | -0.63 | 0.72 | -0.53 | 0.05 | 1.16 | 0.62 | -0.28 | 0.71 | 0.18 | 1.41 | 0.65 | 2.17 | -3.97
